Test results: PubChem BioAssay (NCATS)
Records with an inconclusive call do not appear. The source made the active and inactive calls. Calls follow the shape of the dose curve; as a rule, active = well fitted inhibition curve with a large enough effect; inconclusive = small, poorly fitted or top-dose-only effect; inactive = flat fitted curve, though single readings scatter.

Columns and labels:
Test in all cases: Cytotoxic Profiling of Annotated Libraries Using Quantitative High-Throughput Screening (AID 1296008); also: nearly all actives have a fitted effect of over 60% in size
Conditions in all cases: Five cell lines viability, CellTiter-Glo ATP luminescence, 48-72 h; max response: hits give low values
CRL-7250 = normal cell line; tested on: CRL-7250
Summary of the method: (§1)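 Compounds were pin-transferred onto cells and incubated 48 or 72 hr at 37 degree Celsius, 95% humidity. CellTiter-Glo was added, plates sat 10 min at room temperature, then ATP-coupled luminescence was imaged as the viability read-out.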

HEK293 = tested on: HEK293
Summary of the method: as §1

HaCat = tested on: HaCat
Summary of the method: as §1

KB-3-1 = tested on: KB-3-1
Summary of the method: as §1

NIH3T3 = tested on: NIH3T3
Summary of the method: as §1

Measured: max response
% is scaled to controls: 0 for no effect and ±100 for the full control effect.

COc1c2c(c(C)c3c1C(=O)OC3)OC1(C)CC(O)C34OC(OC)(CCC3(C)C1C2)OC4(C)CO (stereo not given)
inactive: CRL-7250 | HEK293 -8.39% | HaCat 2.59% | KB-3-1 | NIH3T3

O=C(OCc1ccccc1O[C@@H]1O[C@H](CO)[C@@H](O)[C@H](O)[C@H]1O)C1(O)C=CCCC1O (stereo not given in full)
inactive: CRL-7250 3.78% | HEK293 2.2% | HaCat -2.8% | KB-3-1 5.3% | NIH3T3

C=C1C(O)CC2C(C(=O)O)=COC(O[C@@H]3O[C@H](COC(=O)c4ccc(O)cc4)[C@@H](O)[C@H](O)[C@H]3O)C12 (stereo not given in full)
inactive: CRL-7250 | HEK293 -1.77% | HaCat 2.09% | KB-3-1 | NIH3T3

O=C(O)[C@H](Cc1ccccc1)Oc1ccc(-c2ccccc2)cc1
inactive: CRL-7250 -13.4% | HEK293 4.06% | HaCat -11.4% | KB-3-1 | NIH3T3

H-DPPDPDRFYGMM-NH2
inactive: CRL-7250 | HEK293 -1.35% | HaCat -3.96% | KB-3-1 | NIH3T3

C=CC(C)(O)CCC1C(C)(O)CCC2C(C)(C)CCCC21C (stereo not given)
inactive: CRL-7250 -9.7% | HEK293 -3.72% | HaCat 3.9% | KB-3-1 9.64% | NIH3T3

CC(=O)Nc1cccc2c1c(Sc1ccc(Cl)cc1)c(C)n2CC(=O)O
inactive: CRL-7250 -5.82% | HEK293 1.56% | HaCat -2.39% | KB-3-1 -3.16% | NIH3T3

CC(C)CC[C@@H](O)[C@](C)(O)[C@H]1CC[C@@]2(O)C3=CC(=O)[C@@H]4C[C@@H](O)[C@@H](O)C[C@]4(C)[C@H]3CC[C@]12C
inactive: CRL-7250 -1.43% | HEK293 3.83% | HaCat 4.07% | KB-3-1 | NIH3T3

CC(=O)OCC1OC(O[C@H]2CC[C@]34C[C@]35CC(O)[C@]3(C)[C@@H]([C@H](C)CC/C=C(\C)C(=O)O)C(O)C[C@@]3(C)C5CC[C@H]4C2(C)C)C(O)C(O)C1OC1OCC(O)C(O)C1O (stereo not given in full)
inactive: CRL-7250 -0.106% | HEK293 -3.14% | HaCat 2.3% | KB-3-1 7.5% | NIH3T3

C=C1CC23CC1CCC2C12OC(=O)C(C)(C(O)C(O)C1O)C2C3C(=O)O (stereo not given)
inactive: CRL-7250 -6.36% | HEK293 -2% | HaCat 2.72% | KB-3-1 | NIH3T3

C[C@H]1[C@H](C)CC[C@]2(C(=O)O)CC[C@]3(C)C(=CCC4[C@@]5(C)C[C@@H](O)[C@H](O)C(C)(C)C5CC[C@]43C)[C@H]12 (stereo not given in full)
inactive: CRL-7250 | HEK293 3.03% | HaCat -6.87% | KB-3-1 -2.55% | NIH3T3

O=C(/C=C/C=C/c1ccc2c(c1)OCO2)N1CCCCC1
inactive: CRL-7250 | HEK293 3% | HaCat 0.66% | KB-3-1 3.15% | NIH3T3

C=C1CCC2C(C)(C(=O)OC)CCCC2(C)C1CCC1=CCOC1=O (stereo not given)
inactive: CRL-7250 3.38% | HEK293 2.4% | HaCat 1% | KB-3-1 | NIH3T3

CC1=C2C(=O)C=C(CO[C@@H]3O[C@H](CO)[C@@H](O)[C@H](O)[C@H]3O)[C@@H]2[C@H]2OC(=O)[C@H](C)[C@@H]2CC1
inactive: CRL-7250 -4.79% | HEK293 3.74% | HaCat 4.93% | KB-3-1 0.664% | NIH3T3

CC1=C[C@H](O)[C@H]2C(C)(C)CCC[C@]2(C)[C@@]1(O)CO
inactive: CRL-7250 -1.57% | HEK293 -4.11% | HaCat 3.1% | KB-3-1 | NIH3T3

C/C=C(\C)C(=O)OC[C@H]1O[C@@H](O[C@H]2[C@@H](O[C@H]3O[C@H](COC(=O)/C(C)=C/C)[C@@H](O)[C@H](O)[C@H]3O[C@@H]3O[C@H](CO)[C@@H](O)[C@H](OC(=O)/C(C)=C/C)[C@H]3O)O[C@H](COC(=O)/C(C)=C/C)[C@@H](O)[C@@H]2O)[C@H](O)[C@@H](O)[C@@H]1O
inactive: CRL-7250 -2.42% | HEK293 -5.26% | HaCat 2.69% | KB-3-1 | NIH3T3

Cc1ccccc1-c1cc(N2CCN(C)CC2)ncc1N(C)C(=O)C(C)(C)c1cc(C(F)(F)F)cc(C(F)(F)F)c1
inactive: CRL-7250 1.9% | HEK293 -6.53% | HaCat -0.694% | KB-3-1 -5.47% | NIH3T3

CC1=C2C(=O)C=C(CO)C2[C@H]2OC(=O)[C@H](C)[C@@H]2[C@@H](OC(=O)Cc2ccc(O)cc2)C1 (stereo not given in full)
inactive: CRL-7250 | HEK293 -2.2% | HaCat 3.29% | KB-3-1 | NIH3T3

C[C@@H]1C[C@H]2OC(=O)[C@@]3(C)CCC[C@](C)(C23)[C@@]1(O)CCC1=CC(=O)OC1O (stereo not given in full)
inactive: CRL-7250 | HEK293 -8.41% | HaCat 3.15% | KB-3-1 | NIH3T3

C[C@@H]1[C@H](O)[C@@H]2OC(=O)C3=C2[C@H](CCC3)[C@@]12C[C@@H](c1ccoc1)OC2=O
inactive: CRL-7250 4.91% | HEK293 -1.21% | HaCat -22.1% | KB-3-1 | NIH3T3
